Test results taken from PubChem BioAssay.

Tested on: Plasmodium falciparum Sir2 (PF13_0152, Sir2A)
Test: pfSir2 binders on small-molecule microarrays, primary screen, biochemical, small-molecule microarray, 635 nm fluorescence (AID 1098);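 also: score merges spot fluorescence intensity with its signal-to-noise ratio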
Settings: small-molecule microarray binding, fluorescence 635 nm; higher = more signal

First: COC(=O)c1nc2oc1CC[C@@H](CO)NC(=O)N(C)Cc1cnnn1C[C@H](Cc1ccccc1)NC2=O
Second: CCOC(=O)C1=C[C@@H](c2ccccc2)N(S(=O)(=O)c2ccc(C)cc2)[C@H]1c1ccccc1Cl
The composite z-score of the first is lower: 1.81 for the first, 1.9 for the second.

Going from `CN1C(=O)C2C=CC(C(O)COCc3ccccc3)N(N(c3ccccc3)c3ccccc3)C2C1=O` (stereo not given) to `O=C1O[C@H](c2ccccc2)[C@H](c2ccccc2)N2[C@H]1[C@@H](C(=O)Nc1nc3ccccc3s1)[C@]1(C(=O)Nc3ccc(C#CCCO)cc31)[C@H]2c1ccc(O)cc1`, the composite z-score rises from 0.35 to 0.915.

First: COc1cc2c(cc1O)C(C)N(Cc1ccc([N+](=O)[O-])o1)CC2 (stereo not given)
Second: COc1cc(CO)cc(I)c1O[C@H]1C=C(C(=O)NCCO)C[C@@H](NCc2ccc(F)cc2)[C@@H]1O
The composite z-score of the first is higher: 1.38 for the first, 0.935 for the second.

Compared with `C=CCOC(=O)[C@H]1[C@@H]2C(=O)O[C@@H](c3ccccc3)[C@@H](c3ccccc3)N2[C@@H](c2ccc(OCCOC(=O)[C@@H]3C[C@@H]4C(=O)N[C@@H](CCCCN(C)C)C(=O)N4[C@@H]3c3ccc(O)cc3)cc2)[C@]12C(=O)Nc1ccccc12`, `C=CCC(OC(C)=O)[C@@H]1[C@@H](N(Cc2cc3ccccc3o2)C(=O)Cc2ccc(F)cc2)c2cc(OCCCO)ccc2N1C(=O)c1ccc2ccccc2c1` (stereo not given in full) is lower in composite z-score: 0.913 for the first, -0.365 for the second.

First: C[N+](C)(C)CCCCCCNC(=O)[C@H]1C[C@H]2C(=O)NCC(=O)N2[C@H]1c1ccc(O)cc1
Second: COC1OC[C@]2(C)[C@H]3C4=C(CN2C(=O)OC(C)(C)C)[C@H](C)C(CO)C(CO)C4CC[C@@H]13 (stereo not given in full)
The composite z-score of the first is higher: 1.51 for the first, 0.422 for the second.
